We go through 17 molecules from PubChem BioAssay (NCI).

What all share (assay): NCI-60 one-dose screen, 48 h (100 = growth as untreated, 0 = no growth, -100 = all killed)
What all share (settings): 10 µM

The subject of assay [1] is NCI-H23 lung.
The subject of assay [2] is NCI-H226 lung.
Assay [3] relates to NCI-H322M lung.
The test system of assay [4] is NCI-H460 lung.
Assay [5] deals with HOP-92 NSCLC.
Assay [6] has as its system NCI-H522 lung.
Assay [7] relates to A549/ATCC NSCLC.
Assay [8] concerns 786-0 renal.
For assay [9], the system named is COLO 205 colon.
Assay [10] concerns DU-145 prostate.
The subject of assay [11] is K-562 leukemia.
For assay [12], the system named is MALME-3M melanoma.
The test system of assay [13] is MDA-MB-231 breast.
Assay [14] has as its system RXF 393 renal.
Assay [15] has as its system SF-268 CNS.
Assay [16] deals with SF-295 CNS.
Assay [17] has as its system SF-539 CNS.
The test system of assay [18] is UACC-257 melanoma.
The test system of assay [19] is M14 melanoma.
Assay [20] deals with HOP-62 NSCLC.

Each structure is given as a SMILES string. This is part of a sample that, as a whole, favours compounds with a hit. Of some 83,000 tested, about 20% had one in any assay.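 Interpretation: 100, growth as untreated; towards 0, rising growth inhibition; 0, no net growth; 0 to -100, cell death. Compounds scoring below 10 were considered active.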 Unmarked numbers belong to inactive results. Activity calls are given as the source filed them.

For the molecule `CC(=O)OC1CC2C(C)(C)OC3CC(=O)OCC32C2CCC3(C)C(=CCC3c3ccoc3)C12C` (stereo not drawn), the growth was 108% in [1]; 98.7% in assay [2]; 111% in assay [3]; 108% in [4]; -13% (active) in [5]; 35.6% in assay [6]. For the same molecule, the growth was 104% in [7]; 103% in assay [8]; 76.1% in assay [9]; 92.5% in assay [10]; 95.5% in assay [11]; 85.2% in [12]. Besides, the growth was 115% in assay [13]; 105% in assay [14]; 98.6% in assay [15]; 107% in [16]; 104% in assay [17]; 72.7% in [18]. Besides, the growth in assay [19] was 115%.

Take `CCOC(=O)C1OC1c1ccccc1` (stereo not drawn): the growth in [1] was 98.6%; in [2], 100%; in assay [3] it was 101%; in [4], 103%; in [5] it was 99.2%; in assay [6] it was 104%. The growth in assay [7] was 102%; in assay [8] it was 98.3%; in assay [9], 102%; in [10], 107%; in assay [11], 103%; in assay [12] it was 103%. Also, the growth in assay [13] was 111%; in [14] it was 112%; in assay [15], 97.5%; in assay [16], 93.2%; in assay [17], 99.4%; in [18], 106%. The growth in [19] is 97.8%.

With `CC(=O)Cc1ccc(-c2ccccc2)cc1`, the growth is 95.6% in [1]; 91.5% in assay [2]; 85.9% in assay [3]; 103% in assay [4]; 96.3% in assay [5]; 111% in [6]. Further, the growth in assay [7] is 94.8%; in assay [8], 105%; in [9], 115%; in [10] it was 107%; in assay [11], 108%; in assay [12] it was 77.1%. Besides, the growth in [13] was 95.9%; in assay [14], 102%; in assay [15], 98%; in assay [16], 99.8%; in [17], 108%; in [18], 98.8%. Moreover, the growth in assay [19] was 109%.

In the case of `Cc1ncc(C#N)c(N)n1`, the growth in assay [1] is 99%; in [2] it was 94.8%; in assay [3], 89.1%; in [4], 102%; in assay [5], 87.1%; in assay [6] it was 102%. Moreover, the growth is 106% in assay [7]; 96.4% in assay [8]; 107% in [9]; 114% in assay [10]; 120% in [11]; 93.8% in assay [12]. Besides, the growth in assay [13] is 98.9%; in assay [14], 89.6%; in assay [15] it was 107%; in assay [16], 98%; in assay [17], 105%; in assay [18], 106%. Further, the growth in assay [19] was 95.9%.

Regarding `CC1(C(N)=O)CCC(C(=O)O)C1(C)C` (stereo not drawn), the growth in [1] is 103%; in [2] it was 95.5%; in [3], 95.2%; in assay [4], 103%; in assay [5], 94.3%; in [6], 106%. Also, the growth is 98% in assay [7]; 98% in assay [8]; 108% in assay [9]; 113% in [10]; 114% in assay [11]; 74.9% in [12]. Moreover, the growth is 91.2% in assay [13]; 104% in [14]; 104% in assay [15]; 91.2% in assay [16]; 96.8% in assay [17]; 99.5% in assay [18]. Moreover, the growth in [19] is 108%.

Consider `COc1cccc(O)c1O`, for which the growth was 56.3% in [1]; 101% in assay [2]; 98.6% in assay [3]; 103% in assay [4]; 93.7% in [5]; 79% in assay [6]. The growth in assay [7] is 101%; in [8], 88.1%; in [9], 108%; in [10], 27%; in assay [11], 78.4%; in assay [12], 67%. Besides, the growth in assay [13] is 85.5%; in assay [14], 72.7%; in assay [16] it was 104%; in assay [17] it was 20.6%; in assay [18], 72.3%; in [19], 44.6%.

Take `Cc1c(C(=O)O)c(=O)n(-c2ccccc2)n1C`: the growth was 92% in assay [1]; 103% in assay [2]; 122% in assay [3]; 96.7% in [20]; 104% in assay [6]; 108% in assay [7]. Moreover, the growth in [8] was 113%; in [10], 118%; in assay [11] it was 108%; in assay [12], 163%; in assay [13] it was 118%; in assay [14] it was 119%. The growth in assay [15] is 119%; in assay [16] it was 91.4%; in [17], 119%; in assay [18], 93.8%; in assay [19], 104%.

On to `CNC(=O)c1ccccc1CC1(O)c2ccccc2Oc2ccccc21`, for which the growth in [1] is 71.5%; in assay [2] it was 77%; in assay [3], 51.8%; in assay [20], 71.4%; in assay [6], 24.8%; in [7] it was 41.8%. The growth was 74.8% in assay [8]; 38% in [9]; 61.3% in assay [10]; 22% in assay [11]; 29.9% in [12]; 66.3% in assay [13]. Further, the growth is 61.3% in assay [14]; 57.7% in [15]; 36.8% in assay [16]; 56.5% in assay [17]; 58% in assay [18]; 42.2% in [19].

Turning to `CC1(C)OC(=O)C(c2ccsc2)C(=O)O1`, the growth in [1] is 95%; in assay [2] it was 105%; in [3], 102%; in assay [4], 113%; in assay [5] it was 104%; in assay [6], 82.6%. In addition, the growth in assay [7] is 84.7%; in assay [8], 108%; in [10], 107%; in [11], 107%; in [12], 112%; in [13], 111%. In addition, the growth was 107% in assay [14]; 99.6% in assay [15]; 108% in assay [16]; 98.9% in assay [17]; 104% in assay [18]; 106% in assay [19].

For the molecule `CCC(=O)Oc1ccc(OC)cc1`, the growth in assay [1] is 108%; in [2], 105%; in assay [3], 95.5%; in [20] it was 98%; in assay [7] it was 105%; in [8], 105%. Also, the growth in assay [10] is 98.3%; in assay [11], 107%; in assay [12], 89.1%; in assay [13], 103%; in assay [14] it was 116%; in [15] it was 102%. Also, the growth was 118% in assay [16], 101% in assay [17], 108% in assay [18] and 104% in assay [19].

In the case of `CC(C)CCOC(=O)c1ccccc1`, the growth in [1] was 106%; in assay [2] it was 102%; in assay [3], 95.6%; in [4], 106%; in assay [5] it was 101%; in [6], 104%. The growth in assay [7] is 102%; in [8], 99.8%; in [9], 105%; in assay [10], 108%; in [11] it was 102%; in assay [12] it was 96.9%. Moreover, the growth in assay [13] is 104%; in assay [14], 119%; in assay [15] it was 102%; in assay [16], 100%; in [17] it was 98.8%; in assay [18], 101%. The growth in [19] is 100%.

`OCc1ccc(-c2ccc(-c3ccc(CO)s3)o2)s1`: the growth in assay [1] was 47.5%; in assay [2], -23.9% (active); in assay [3] it was 55.3%; in [20] it was 67.1%; in assay [6], 25.9%; in assay [7] it was 19.8%. Moreover, the growth in assay [8] is 30.2%; in [9], 13.1%; in assay [10], 6.59% (active); in [11] it was -3.52% (active); in assay [12], 78.1%; in assay [13], 98.8%. Besides, the growth in [14] was 57%; in assay [15], 73.4%; in [16], 13.6%; in [17] it was 43.8%; in [18] it was 32.5%; in assay [19], 87.6%.

Regarding `O=C(O)CSCSCC(=O)O`, the growth in assay [1] is 99.8%; in assay [2] it was 95.2%; in [3], 108%; in assay [20], 91.5%; in [8] it was 103%; in assay [10], 111%. The growth was 97.8% in [11]; 105% in assay [12]; 107% in [13]; 97% in [14]; 110% in assay [15]; 96.6% in assay [16]. Also, the growth in [17] is 98.3%; in assay [19], 108%.

For `CC1(C(=O)O)NC(C(=O)O)Cc2c1[nH]c1ccccc21` (stereo not drawn), the growth is 101% in assay [1]; 93.8% in [2]; 91.5% in [3]; 102% in [20]; 92.6% in assay [6]; 101% in assay [7]. Moreover, the growth in assay [8] is 104%; in assay [9] it was 104%; in assay [10], 110%; in assay [11], 96.9%; in [12], 90.5%; in assay [13], 104%. Also, the growth in assay [14] is 110%; in assay [15], 113%; in [16] it was 90.2%; in assay [17] it was 105%; in assay [18], 87.6%; in [19], 96.7%.

As for `COc1ccc(OC)c(/C=C2\CCc3ccccc3C2=O)c1`, the growth in assay [1] was 62.7%; in assay [2] it was 76.5%; in assay [3], 70%; in [4] it was 13.9%; in assay [5], 45.2%; in [6], 22.5%. For the same molecule, the growth in assay [7] was 42.6%; in assay [8], 46.9%; in assay [10], 55.5%; in [11], 18.3%; in [12] it was 63.4%; in [13], 52.9%. Besides, the growth is 60.3% in assay [14]; 56.3% in [15]; 32% in assay [16]; 26% in assay [17]; 75.3% in assay [18]; 15% in assay [19].

Regarding `O=[N+]([O-])c1ccc(O)c(S(=O)(=O)O)c1`, the growth in [1] is 103%; in assay [2] it was 102%; in [3], 126%; in assay [20], 101%; in [6], 104%; in assay [7], 106%. Besides, the growth in assay [8] was 104%; in [10], 110%; in assay [12] it was 127%; in assay [13], 88.7%; in assay [14] it was 117%; in assay [15], 114%. Besides, the growth is 102% in [16], 100% in assay [17], 99.3% in assay [18] and 109% in assay [19].

Turning to `C=CCNC(=O)c1ccc(OC)cc1`, the growth is 99.5% in [1]; 99.4% in [2]; 98.5% in [3]; 109% in [20]; -12.1% (active) in assay [6]; 50.4% in assay [7]. In addition, the growth is 107% in [8]; 109% in assay [9]; 124% in [10]; 105% in [11]; 117% in [12]; 104% in [13]. For the same molecule, the growth in assay [14] is 111%; in [15] it was 126%; in assay [16] it was 115%; in assay [17], 100%; in assay [18], 97.6%; in assay [19], 100%.
